FH mod: Identification of activators of human fumarate hydratase by quantitative high-throughput screening. Fumarate hydratase, mitochondrial (Homo sapiens), P07954. FH coupled MDH/diaphorase resazurin fluorescence, 15 min. Potency, µM (doses to about 79.9 µM), without a hit: at the highest dose activity change, negative = inhibition, actives largely listed as inhibitors. 54,000 tested, 0.22% active; further: on the % scale 0 is the no-effect control and ±100 the full control effect; the screen sought activators but most active calls are inhibition curves; nearly all actives have a fitted effect of over 45% in size
GALC G270D up: galactocerebrosidase G270D activity enhancement, cell-based; AID 1159614; Potency, µM (top dose mostly 57.5 µM), usual class: activators; 45,000 tested, 0.1% active; 145M-Twi-hGALC-G270D cells, HMU-beta-Gal fluorescence, 48 h; further: 0% is about no effect; nearly all actives have a fitted effect of over 65% in size
Target sequence (P54803 whole entry G286D): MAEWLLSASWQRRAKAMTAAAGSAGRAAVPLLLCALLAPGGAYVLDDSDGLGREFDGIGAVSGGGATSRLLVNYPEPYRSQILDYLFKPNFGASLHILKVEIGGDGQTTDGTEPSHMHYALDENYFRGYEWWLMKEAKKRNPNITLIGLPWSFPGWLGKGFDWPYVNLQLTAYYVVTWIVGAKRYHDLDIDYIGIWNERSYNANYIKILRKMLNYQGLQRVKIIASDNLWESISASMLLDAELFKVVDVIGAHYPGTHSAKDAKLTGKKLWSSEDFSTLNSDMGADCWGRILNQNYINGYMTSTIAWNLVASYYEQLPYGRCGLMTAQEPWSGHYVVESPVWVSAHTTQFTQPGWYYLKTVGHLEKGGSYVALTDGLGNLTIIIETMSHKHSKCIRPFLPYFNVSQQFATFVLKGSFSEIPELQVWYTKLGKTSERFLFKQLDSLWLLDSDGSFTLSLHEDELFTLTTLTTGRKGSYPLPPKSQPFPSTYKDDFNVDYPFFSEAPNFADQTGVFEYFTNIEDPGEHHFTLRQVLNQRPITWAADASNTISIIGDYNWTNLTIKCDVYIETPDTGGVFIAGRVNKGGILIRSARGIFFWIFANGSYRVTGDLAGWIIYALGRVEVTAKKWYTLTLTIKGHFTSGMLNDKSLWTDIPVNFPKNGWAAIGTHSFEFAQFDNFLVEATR
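qHTS, 1536-well; 145M-Twi-hGALC-G270D cells (WT line also made) in DMEM/F12 + 10% FBS; compound incubation on live cells; HMU-β-gal 0.1 mM final, pH 5.2, NaTC; carbonate stop; fluorescence increase = enhanced residual activity.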
p53null 32C kill: p53 null cell cytotoxicity, permissive temperature; 55,000 tested, 0.62% active; AID 903; H1299-neo p53 null cells, ATP luminescence, 24 h, 32C; Potency, µM (top dose mostly 46.1 µM), for the others: top-dose activity change, negative = cytotoxicity, actives largely listed as cytotoxic;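 further: 0% = DMSO only and -100% = full killing by 100 µM tamoxifen; nearly all actives have a fitted effect of over 55% in size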
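Cells lacking p53 (H1299-neo) are plated at 600 per well and allowed to settle overnight at 37C. Test compounds (up to 46 uM) are added and held 24 hours at 32C, then ATP is quantified by luminescence.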
NTMT1 inh: inhibitors of human N-terminal methyltransferase NTMT1. NTMT1 MTase-Glo SAH luminescence, purified enzyme. Potency, µM (series often up to 114 µM), for inactives: at the top dose activity change, negative = inhibition, actives largely listed as inhibitors. 59,000 tested, 2.5% active. AID 1645870;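 further: plate controls were DMSO vehicle for no effect and no enzyme for full effect; nearly all actives have a fitted effect of over 65% in size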
p53null 39C kill: kills p53 null cells at the nonpermissive temperature; H1299 p53-null (neo) cells, 39C, ATPlite viability, 24 h; Potency, µM (top dose mostly 46.1 µM), for inactives: top-dose activity, negative = cell killing, most hits filed as cytotoxic; 55,000 tested, 0.97% active; AID 904;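 further: 0% = DMSO only and -100% = full killing by 100 µM tamoxifen; nearly all actives have a fitted effect of over 50% in size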
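Temperature-shift cytotoxicity format: compound titrations on p53-null or A138V-expressing H1299 cells held 24 hr at 39C, cell ATP then measured, AC50 from Hill model.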
An asterisk follows results filed as active; i = inactive; ? = inconclusive; . = no result shown; ! = not active in a repeat; [ ] = remark or other dose. This excerpt belongs to a sample that is enriched for hits. The call rests on the fitted dose curve; in most records, active means well fitted curve in the direction sought with a large enough effect; inconclusive means small, poorly fitted or top-dose-only effect, or another doubt; inactive means no such curve, though single readings can be large; an effect the other way counts as inactive or inconclusive. Potency means the concentration at half of the fitted maximal effect.

SMILES	FH mod	GALC G270D up	p53null 32C kill	NTMT1 inh	p53null 39C kill
CNC1CCC(N(Cc2cccc(-c3ccncc3)c2)C(=O)c2sc3c(F)ccc(F)c3c2Cl)CC1 (configuration not stated)	-4%	.	.	71µM*!	.
Cc1ccc2nc(/C(C#N)=C/c3ccc(-c4ccc(F)cc4F)o3)[nH]c2c1	-9%	i	-16%	?	7.9µM*
CC[C@H]1OC(=O)[C@H](C)[C@@H](O[C@H]2C[C@@](C)(OC)[C@@H](O)[C@H](C)O2)[C@H](C)[C@@H](O[C@@H]2O[C@H](C)C[C@H](N(C)C)[C@H]2O)[C@@](C)(O)C[C@@H](C)[C@@H]2N[C@@H](COCCOC)OC([C@H]2C)[C@]1(C)O	-1%	.	.	4%[57.5 µM]	.
CCN(CC)C(=S)SSC(=S)N(CC)CC	?	i	.	3.5µM*!	.
COCc1c(Cl)ccc2c1CC[C@H]2c1ncc[nH]1	1%	.	.	3%[57.5 µM]	.
CCn1cc2nc(SCc3cccc(C(F)(F)F)c3)n(CCc3ccccc3)c(=O)c2n1	32µM*	i	18%	-5%	17%
O=c1c2ccccc2nc2sc(Nc3ccc4c(c3)CNC4)nn12	.	.	.	50µM*	.
O=C(/C=C/Nc1ccc(F)cc1F)c1cccs1	.	.	10µM*	.	.
CC1CCN(c2ccc(-c3cccc(NS(=O)(=O)c4cccs4)c3)nn2)CC1	.	.	7.9µM*	.	10µM*
CCOc1ccc(Cc2cc([C@@H]3O[C@H](CO)[C@@H](O)[C@H](O)[C@H]3O)ccc2Cl)cc1	.	.	.	13%	.
COc1ccccc1-c1cc(N)n(S(=O)(=O)c2ccc(F)c(C)c2)n1	.	.	-3%	.	-12%
COc1cc(C2c3c(-c4c(C)cc(C)cc4O)n[nH]c3C(=O)N2Cc2ccco2)cc(OC)c1OC (configuration not stated)	-8%	i	0%	14%	-13%
O=C1NC(=O)/C(=C/c2ccc3c(c2)OCO3)S1	32µM*	.	.	3%	.
COC(=O)c1ccc(Nc2nc(-c3ccncc3)nc3ccccc23)cc1OC	.	.	.	-11%[57.5 µM]	.
CN(C)C(=O)C(=O)c1cn(C)c2cc(Cl)c(C(=O)N3CCC(Cc4ccc(F)cc4)CC3)cc12	-8%	.	.	-16%[57.5 µM]	.
c1ccc(-n2ncc3c(NC4CCCC4)ncnc32)cc1	-22%	i	16µM*	-21%	?
COc1ccc(C(O[C@@H]2O[C@H](CO)[C@@H](O)[C@H](O)[C@H]2O)C(CO)Oc2ccc(/C=C/CO)cc2OC)cc1O (some centres not stated)	1%[53.3 µM]	.	.	14%[29.8 µM]	.
Cc1cc(-c2ccccc2)n2ncc(C(=O)Nc3ccccc3Sc3ccccc3)c2n1	.	.	.	7%	.
CCOC(=O)N1CCN(C(=O)c2ccc3c(c2)N(Cc2cc(C)ccc2C)C(=O)c2ccccc2S3=O)CC1 (configuration not stated)	-17%	i	3%	89µM*	-9%
COc1ccc(Cl)c(Nc2ncnc3cc(OCC4CCN(C)CC4)c(OC)cc23)c1	-2%	.	.	28µM*	.
Cc1[nH]c(/C=C2\C(=O)Nc3ccc(F)cc32)c(C)c1C(=O)NCCN1CCCC1	-8%	.	.	?	.
Cc1ccccc1NC(=O)Nc1ccc(CN2C(=O)N([C@@H](CC(C)C)C(=O)N[C@@H](CC(=O)O)c3ccccc3)C(=O)C2(C)C)cc1	1%	.	.	-3%[57.5 µM]	.
CN(C)C/C=C/C(=O)Nc1cccc(C(=O)Nc2cccc(Nc3ncc(Cl)c(-c4c[nH]c5ccccc45)n3)c2)c1	11%	.	.	?	.
Cc1coc2c1CC1OC1(C)CCC1OC1(C)C2 (configuration not stated)	-1%	.	.	1%[57.5 µM]	.
CCOC(=O)c1ccc(NC(=O)c2nc(S(=O)(=O)Cc3ccccc3)ncc2Cl)cc1	3%	i	-9%	2%	23%
COc1ncc(-c2ccc3c(Nc4cc(Oc5cc(F)cc(F)c5)cc(C(=O)O)c4)c(S(=O)(=O)NC4CC4)cnc3c2)c(OC)n1	-1%	.	.	11µM*!	.
CC(C)(NS(=O)(=O)c1ccc(Oc2ccc(F)cc2)cc1)C(=O)NO	-8%[53.3 µM]	.	.	.	.
CCC(C)S(=O)(=O)c1oc(-c2cccs2)nc1S(=O)(=O)c1ccccc1 (configuration not stated)	-26%	i	25µM*	-6%	?
COc1ccc(-c2nn(-c3ccc(F)cc3)c3c2cnc2cc4c(cc23)OCO4)cc1	-2%	i	-4%	3%	?
O=C1CCCC2=C1C(c1[nH]ncc1Cl)N=C(Nc1cccnc1)N2 (configuration not stated)	.	.	.	17%	.

Source: PubChem BioAssay
